These results are taken from PubChem BioAssay (EPA / NIEHS).

Calls of active or inactive are those of the source. How the source made its calls: active means hit-call score of the fitted dose curve at least 0.9, where 1 is the maximum; inactive means score below 0.9.

Sequence of Myc proto-oncogene protein (Homo sapiens) (P01106 whole entry, looked up): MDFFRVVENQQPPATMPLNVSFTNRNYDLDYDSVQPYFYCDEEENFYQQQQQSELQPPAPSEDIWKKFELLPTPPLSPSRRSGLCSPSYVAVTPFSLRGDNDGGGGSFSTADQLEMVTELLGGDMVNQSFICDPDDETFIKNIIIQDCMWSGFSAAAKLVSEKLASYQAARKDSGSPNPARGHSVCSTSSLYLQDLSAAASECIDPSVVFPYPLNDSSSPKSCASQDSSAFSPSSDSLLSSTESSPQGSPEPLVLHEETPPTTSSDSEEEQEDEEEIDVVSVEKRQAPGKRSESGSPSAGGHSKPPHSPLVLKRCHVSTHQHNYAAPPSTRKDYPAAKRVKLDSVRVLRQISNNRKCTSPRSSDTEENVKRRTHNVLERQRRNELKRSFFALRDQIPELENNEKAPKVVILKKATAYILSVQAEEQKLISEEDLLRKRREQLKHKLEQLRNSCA

This experiment has as its target Myc proto-oncogene protein (Homo sapiens) (UniProt P01106). Description: ATG_Myc_CIS: Attagene CIS-FACTORIAL HepG2 Assay for human Myelocytomatosis (Myc) Proto-Oncogene Transcription Factor (AID 2282990). The note with it: HepG2, Attagene cis-reporter transcription factor activity; actives raise or lower the signal. In outline: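 HepG2, transient MRTU transfection (cis promoters, endogenous TFs); 24 h dosing; TriZol RNA → oligo(dT) RT → PCR → 6-FAM primer extension → HpaI cut → CE. Bidirectional fit vs DMSO.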
One may read the AC50 as the concentration at which the activity in the assay is half-maximal. Take `CCOC(=O)c1ccc(C2CCC(NC[C@H](O)COc3ccc(O)c(NS(C)(=O)=O)c3)CC2)cc1` (some centres undefined): the concentration at half-maximal activity (AC50) was 53.8 µM (active).

Consider `CCOCCOCCOCCO`, for which the molecule was classed as inactive.

`COC(=O)c1ccccc1O`: the result was inactive.

Consider `CC(=O)OC[C@H]1O[C@@](COC(C)=O)(O[C@H]2O[C@H](COC(C)=O)[C@@H](OC(C)=O)[C@H](OC(C)=O)[C@H]2OC(C)=O)[C@@H](OC(C)=O)[C@@H]1OC(C)=O`, for which the result was inactive.

In the case of `CCC(C)(C)C(=O)O[C@H]1C[C@@H](C)C=C2C=C[C@H](C)[C@H](CC[C@@H]3C[C@@H](O)CC(=O)O3)[C@H]21`, the result was inactive.

As to `CCCN(C1CCN(C(=O)C2CCNCC2)CC1)[C@@H]1CCc2ccc(OC)cc2C1`, the AC50 was 175 µM (active).

On to `COc1ccc(/C=C/S(=O)(=O)NC(=O)c2ccc(C)cc2Cl)cc1`, for which the outcome was inactive.

For the molecule `O=C(O)c1cc(N=Nc2ccc(S(=O)(=O)Nc3ccccn3)cc2)ccc1O`, the call was inactive.

In the case of `CC(C)=CCC/C(C)=C\CO`, the molecule was called inactive.

With `C=CCCCCCCCCC(=O)O`, the result was inactive.

With `O=C(O)CC(O)C(=O)O` (centres undefined), the call was inactive.

Take `CC(=O)c1ccc2c(c1)[C@H](NC(=O)c1ccc(F)cc1)[C@@H](O)C(C)(C)O2`: the call was inactive.

For `Oc1ccc2c(c1)-c1ccccc1C2`, the AC50 is 63.1 µM (active).

Take `CC(C)=CCC/C(C)=C/CO`: the result was inactive.

As for `CCc1cc(SCc2sc(-c3ccc(C(F)(F)F)cc3)nc2CN2CCN(c3ccc(OC)cc3)CC2)ccc1OCC(=O)O`, the result was inactive.

With `CCN(C(=O)c1cc(C)cc(OC[C@H](C)Nc2ccncc2)c1)C(C)C`, the call was inactive.

With `On1ccccc1=S`, the molecule was classed as inactive.

Regarding `CCOCCO`, the molecule was called inactive.

Regarding `O=c1[nH]c2ccc(S(=O)CCN3CCC(Cc4ccc(F)cc4)CC3)cc2o1` (centres undefined), the call was inactive.

In the case of `Fc1ccccc1[C@@H](F)COC1CCC(Nc2ncnc3[nH]ncc23)CC1` (some centres undefined), the AC50 is 25.4 µM (active).

Consider `COC(=O)CC(=O)OC`, for which the molecule was classed as inactive.

Consider `CCNc1ccccc1`, for which the outcome was inactive.

On to `CC[C@H](C)C(=O)O[C@H]1C[C@@H](C)C=C2C=C[C@H](C)[C@H](CC[C@@H]3C[C@@H](O)CC(=O)O3)[C@H]21`, for which the molecule was classed as inactive.

With `COc1cccc(-c2ccc(/C=C\CN3CCCCCC3)cc2Cl)c1`, the molecule was classed as inactive.

In the case of `COc1ccc(-n2nc(C(F)F)cc2-c2ccc(S(C)=O)cc2)cc1` (centres undefined), the molecule was classed as inactive.

`CCCCCCc1ccc(O)cc1O`: the outcome was inactive.

Consider `COCCOc1cc2cc(C(=O)NC3CCN(C(C)C)CC3)n(CC(=O)Nc3ccc(Cl)cn3)c2cn1`, for which the molecule was classed as inactive.

On to `CCOC(=O)CC(CC(=O)OCC)(OC(C)=O)C(=O)OCC`, for which the molecule was classed as inactive.

In the case of `CC(=O)OCCC(C)C`, the molecule was called inactive.
